# Data: PubChem BioAssay (Tox21)
# Inconclusive results are not listed. Entries that show only a call come without a potency. Calls of active or inactive are those of the source. Unless noted, the call rests on the fitted dose curve.
# Columns and labels:
# [1] = qHTS assay to identify small molecule antagonists of the sonic hedgehog signaling (Shh) pathway (AID 1259369); further: nearly all actives have a fitted effect of over 45% in size; further: potency means the concentration at half of the fitted maximal effect
# In short: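 NIH/3T3-derived Gli1-Luc reporter cells plated 4 h, dosed with compound, then stimulated with conditioned medium for 24 h at 37 C. Firefly luciferase luminescence read after 30 min with detection reagent at room temperature.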
# [2] = target: Estrogen receptor beta (Homo sapiens) (UniProt Q92731); assay: qHTS assay to identify small molecule agonists of the estrogen receptor beta (ER-beta) signaling pathway (AID 1259377; active means well fitted activation curve with a large enough effect in the signal ratio in the repeat runs, not every such curve was filed as active; the % refers to the signal ratio)
# In short: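 Ratiometric beta-lactamase FRET read-out came after 2 h substrate loading at room temperature. It followed 16 h compound treatment at 37C of GripTite HEK293T cells carrying a UAS-bla reporter, plated in 2% charcoal-stripped FBS medium.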
# [3] = target: Estrogen receptor beta (Homo sapiens) (UniProt Q92731); assay: qHTS assay to identify small molecule antagonists of the estrogen receptor beta (ER-beta) signaling pathway (AID 1259378; active means well fitted inhibition curve with a large enough effect in the signal ratio in the repeat runs, not every such curve was filed as active; the % refers to the signal ratio; further: potency means the concentration at half of the fitted maximal effect)
# In short: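 Antagonist mode: compounds added to beta-lactamase reporter HEK293T ER-beta-UAS cells stimulated with E2 (1nM final), 16 hr at 37C. LiveBLAzer B/G FRET substrate, 2 hours room temperature, fluorescence read-out.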
# [4] = qHTS assay to identify small molecule agonists of the androgen receptor (AR) signaling pathway in the presence of an antagonist - cell viability counter screen (AID 1259379; active means well fitted curve in the direction sought with a large enough effect in the repeat runs; an effect the other way counts as inactive or inconclusive; further: nearly all actives have a fitted effect of over 25% in size; further: potency means the concentration at half of the fitted maximal effect)
# In short: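 MDA-kb2 cells (MMTV-luciferase, AR/GR), 3,000/well, 5 h attachment, then 3.0 µM nilutamide (final) and compounds at 15 concentrations. Viability by CellTiter-Fluor fluorescence after 16 h at 37 °C, 0% CO2, in the reporter wells.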
# [5] = qHTS assay to identify small molecule agonists of the estrogen receptor beta (ER-beta) signaling pathway - cell viability counter screen (AID 1259380; active means well fitted curve in the direction sought with a large enough effect in the repeat runs; an effect the other way counts as inactive or inconclusive; further: nearly all actives have a fitted effect of over 30% in size; further: potency means the concentration at half of the fitted maximal effect)
# In short: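 ER-beta-UAS-bla HEK293T cells in medium with 2% charcoal-stripped FBS, pre-incubated 6 hr, then treated 16 hr at 37C. Cytotoxicity read in the same wells by CellTiter-Glo luminescence after 30 min at room temperature.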
# [6] = target: Androgen receptor (Homo sapiens) (UniProt P10275); assay: qHTS assay to identify small molecule agonists of the androgen receptor (AR) signaling pathway in the presence of an antagonist (AID 1259381); further: nearly all actives have a fitted effect of over 15% in size
# In short: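 MDA-kb2 cells carrying MMTV-luciferase (AR/GR responsive), 3,000 cells/well, co-treated with 3.0 uM nilutamide final. Compounds at 15 concentrations, 16 hr at 37C without CO2. Luciferase luminescence read after 30 min with ONE-Glo.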
# [7] = qHTS assay to identify small molecule antagonists of the estrogen receptor beta (ER-beta) signaling pathway - cell viability counter screen (AID 1259382; active means well fitted curve in the direction sought with a large enough effect in the repeat runs; an effect the other way counts as inactive or inconclusive; further: nearly all actives have a fitted effect of over 55% in size; further: potency means the concentration at half of the fitted maximal effect)
# In short: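 ER-beta-UAS-bla HEK293T cells in 2% charcoal-stripped FBS medium, treated with compound plus 1 nM 17-beta-estradiol for 16 h at 37C. Viability read by CellTiter-Glo luminescence after 30 min at room temperature in the same wells.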
# [8] = target: Estrogen receptor (Homo sapiens) (UniProt P03372); assay: qHTS assay to identify small molecule agonists of the estrogen receptor alpha (ER-alpha) signaling pathway in the presence of an antagonist (AID 1259383); further: top concentration of the series differs between compounds; nearly all actives have a fitted effect of over 15% in size
# In short: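 VM7Luc4E2 cells express endogenous full-length ER-alpha with an ERE-luciferase reporter and were hormone-deprived for 5 days. Compounds at 15 concentrations were added with 10.0nM ICI-182,780 for 22hr at 37C. Luminescence was read with ONE-Glo.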
# [9] = qHTS assay to identify small molecule agonists or antagonists of the thyroid stimulating hormone receptor (TSHR) signaling pathway - wild type cell line counter screen (AID 1259384)
# In short: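 Counter screen in untransfected Hek293: compounds (15-point titration, triplicate) plus phosphodiesterase inhibitor Ro20-1724 added after 18 h plating; 30 min RT. Intracellular cAMP via competitive d2/cryptate immunoassay, 1 h incubation.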
# [10] = target: Thyrotropin receptor (Homo sapiens) (UniProt P16473); assay: qHTS assay to identify small molecule antagonists of the thyroid stimulating hormone receptor (TSHR) signaling pathway (AID 1259385); further: nearly all actives have a fitted effect of over 20% in size; further: potency means the concentration at half of the fitted maximal effect
# In short: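 Antagonist mode: compound-treated TSHR-expressing HEK293 cells were stimulated with 1.5 ng/mL TSH (final) in presence of Ro20-1724 for 30 min at RT. HTRF cAMP detection after 1 h; each compound tested at 15 concentrations, triplicate.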
# [11] = qHTS assay to identify small molecule agonists of the estrogen receptor alpha (ER-alpha) signaling pathway in the presence of an antagonist - cell viability counter screen (AID 1259386; active means well fitted curve in the direction sought with a large enough effect in the repeat runs; an effect the other way counts as inactive or inconclusive;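 further: series mostly up to about 92 µM; cells exposed to compounds for 22 h at 37 °C before the viability read; nearly all actives have a fitted effect of over 30% in size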)
# In short: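 Cell viability in VM7Luc4E2 cells (endogenous full-length ER-alpha) measured by CellTiter-Fluor fluorescence in the same wells as the luciferase screen. Cells pre-cultured 5 days in charcoal-stripped serum, then treated 22 h with compounds at 15 concentrations plus 10.0nM ICI-182,780.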
# [12] = target: Progesterone receptor (Homo sapiens) (UniProt P06401); assay: qHTS assay to identify small molecule agonists of the progesterone receptor (PR) signaling pathway (AID 1346784); further: nearly all actives have a fitted effect of over 30% in size
# In short: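 Agonist qHTS: compounds pinned onto 3,000 PR-UAS-bla HEK 293T cells per well in charcoal-stripped serum medium, 16hr at 37C, then beta-lactamase activity measured by LiveBLAzer FRET fluorescence after 2 hours at room temperature.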
# [13] = target: Progesterone receptor (Homo sapiens) (UniProt P06401); assay: qHTS assay to identify small molecule antagonists of the progesterone receptor (PR) signaling pathway (AID 1346795; active means well fitted inhibition curve with a large enough effect in the signal ratio in the repeat runs, not every such curve was filed as active; the % refers to the signal ratio; further: potency means the concentration at half of the fitted maximal effect)
# In short: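 Antagonist mode with agonist R5020 at 1 nM final and 16 hr incubation at 37C. Reporter was beta-lactamase driven by UAS in HEK293T (PR-UAS-bla), 2% charcoal-stripped serum; signal from LiveBLAzer FRET substrate, 2 hr at room temperature.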
# [14] = qHTS assay to identify small molecule antagonists of the progesterone receptor (PR) signaling pathway - cell viability counter screen (AID 1346798; active means well fitted curve in the direction sought with a large enough effect in the repeat runs; an effect the other way counts as inactive or inconclusive; further: nearly all actives have a fitted effect of over 50% in size; further: potency means the concentration at half of the fitted maximal effect)
# In short: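 Cytotoxicity read as CellTiter-Glo luminescence (30 min, room temperature) in the same wells as the beta-lactamase readout. HEK293T PR-UAS-bla cells in charcoal-stripped 2% FBS received compound and R5020, then 16 h at 37C, 5% CO2.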
# [15] = qHTS assay to identify small molecule agonists of the progesterone receptor (PR) signaling pathway - cell viability counter screen (AID 1346799); further: nearly all actives have a fitted effect of over 45% in size; further: potency means the concentration at half of the fitted maximal effect
# In short: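 Cytotoxicity measured by CellTiter-Glo luminescence (30 min, RT) in the same wells as the PR beta-lactamase agonist read. Those HEK293T cells had 16 h compound treatment at 37 C in 2% charcoal-stripped FBS medium.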
# [16] = qHTS assay to identify small molecule antagonists of the TGF-beta/Smad signaling pathway - cell viability counter screen (AID 1346824; active means well fitted curve in the direction sought with a large enough effect in the repeat runs; an effect the other way counts as inactive or inconclusive; further: nearly all actives have a fitted effect of over 50% in size)
# In short: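 Cytotoxicity counter-screen run in the same wells as the beta-lactamase Smad reporter read: CellTiter-Glo luminescence after 30 min at room temperature. HEK 293T SBE-bla cells had 5 hr compound exposure at 37 C with TGF-beta1 (0.25 ng/mL stock).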
# [17] = qHTS assay to identify small molecule agonists of the TGF-beta/Smad signaling pathway - cell viability counter screen (AID 1346829; active means well fitted curve in the direction sought with a large enough effect in the repeat runs; an effect the other way counts as inactive or inconclusive; further: top concentration of the series differs between compounds; nearly all actives have a fitted effect of over 45% in size)
# In short: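 Same-well cytotoxicity: CellTiter-Glo added after the 2 hr room-temperature beta-lactamase substrate step, luminescence measured 30 min later; cells had 5 hr of compound at 37 C.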
# [18] = qHTS assay to identify small molecule agonists of the TGF-beta/Smad signaling pathway (AID 1346859; active means well fitted activation curve with a large enough effect in the signal ratio in the repeat runs, not every such curve was filed as active; the % refers to the signal ratio; further: series mostly up to about 77 µM)
# In short: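 Fluorescence (ex 405 nm; em 460 and 530 nm) was read 2 h after LiveBLAzer FRET substrate at RT. The preceding compound treatment of overnight-plated SBE-bla HEK293T cells lasted 5 h at 37 C.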
# [19] = target: Thyrotropin-releasing hormone receptor (Homo sapiens) (UniProt P34981); assay: qHTS assay to identify small molecule antagonists of the thyrotropin-releasing hormone receptor (TRHR) signaling pathway (AID 1346877; active means well fitted inhibition curve with a large enough effect in the repeat runs, not every such curve was filed as active; further: series mostly up to about 51 µM)
# In short: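 TRHR-expressing HEK293 cells loaded with calcium dye for 2 h at 37 C; compounds pre-incubated 5 min at room temperature before TRH challenge at 1 nM final. Intracellular calcium fluorescence read kinetically for 3 min; 15 concentrations in triplicate.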
# [20] = target: Thyrotropin-releasing hormone receptor (Homo sapiens) (UniProt P34981); assay: qHTS assay to identify small molecule agonists of the thyrotropin-releasing hormone receptor (TRHR) signaling pathway (AID 1346891); further: series mostly up to about 58 µM
# In short: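 Agonist-mode intracellular calcium readout: kinetic fluorescence over 3 min at 1 s intervals after compound addition to TRHR-HEK293 cells (18 h seeded, 2 h dye-loaded at 37 C). Fifteen concentrations, triplicates.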
# Thyrotropin-releasing hormone receptor (Homo sapiens), sequence (P34981 whole entry, looked up): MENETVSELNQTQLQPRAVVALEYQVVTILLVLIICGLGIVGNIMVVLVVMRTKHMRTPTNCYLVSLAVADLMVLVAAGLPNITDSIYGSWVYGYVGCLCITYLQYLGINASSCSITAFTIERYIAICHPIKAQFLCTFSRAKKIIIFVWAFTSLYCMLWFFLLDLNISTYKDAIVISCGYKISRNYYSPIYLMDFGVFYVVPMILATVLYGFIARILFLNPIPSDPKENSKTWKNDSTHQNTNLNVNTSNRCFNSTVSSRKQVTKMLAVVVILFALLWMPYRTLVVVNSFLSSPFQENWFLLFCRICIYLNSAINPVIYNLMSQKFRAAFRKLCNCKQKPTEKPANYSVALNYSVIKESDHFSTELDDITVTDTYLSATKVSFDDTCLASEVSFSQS
# Progesterone receptor (Homo sapiens), sequence (P06401 whole entry, looked up): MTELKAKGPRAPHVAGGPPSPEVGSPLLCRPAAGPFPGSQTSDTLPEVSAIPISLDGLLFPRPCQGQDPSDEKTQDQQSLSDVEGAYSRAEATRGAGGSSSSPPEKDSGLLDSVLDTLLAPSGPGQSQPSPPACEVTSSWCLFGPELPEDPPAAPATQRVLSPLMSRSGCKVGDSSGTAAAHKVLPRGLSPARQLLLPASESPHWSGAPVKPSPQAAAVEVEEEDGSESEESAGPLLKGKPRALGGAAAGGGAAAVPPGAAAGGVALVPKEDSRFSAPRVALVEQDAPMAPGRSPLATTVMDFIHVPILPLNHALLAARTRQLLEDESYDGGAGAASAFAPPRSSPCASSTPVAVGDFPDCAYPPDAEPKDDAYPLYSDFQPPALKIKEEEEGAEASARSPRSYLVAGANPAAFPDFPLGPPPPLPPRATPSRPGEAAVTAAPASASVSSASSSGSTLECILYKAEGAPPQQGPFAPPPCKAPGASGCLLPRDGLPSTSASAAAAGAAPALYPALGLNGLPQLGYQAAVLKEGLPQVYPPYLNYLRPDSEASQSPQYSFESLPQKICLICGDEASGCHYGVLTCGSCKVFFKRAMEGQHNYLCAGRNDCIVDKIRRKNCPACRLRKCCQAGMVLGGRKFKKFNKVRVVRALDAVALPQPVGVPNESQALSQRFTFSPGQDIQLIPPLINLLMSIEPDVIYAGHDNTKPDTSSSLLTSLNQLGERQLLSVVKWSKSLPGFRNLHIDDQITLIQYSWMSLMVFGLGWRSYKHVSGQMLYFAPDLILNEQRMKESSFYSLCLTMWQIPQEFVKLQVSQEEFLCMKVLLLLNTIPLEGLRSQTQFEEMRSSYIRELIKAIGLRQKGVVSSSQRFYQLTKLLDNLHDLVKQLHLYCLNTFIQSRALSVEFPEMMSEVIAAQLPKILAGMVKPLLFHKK
# Estrogen receptor (Homo sapiens), sequence (P03372 whole entry, looked up): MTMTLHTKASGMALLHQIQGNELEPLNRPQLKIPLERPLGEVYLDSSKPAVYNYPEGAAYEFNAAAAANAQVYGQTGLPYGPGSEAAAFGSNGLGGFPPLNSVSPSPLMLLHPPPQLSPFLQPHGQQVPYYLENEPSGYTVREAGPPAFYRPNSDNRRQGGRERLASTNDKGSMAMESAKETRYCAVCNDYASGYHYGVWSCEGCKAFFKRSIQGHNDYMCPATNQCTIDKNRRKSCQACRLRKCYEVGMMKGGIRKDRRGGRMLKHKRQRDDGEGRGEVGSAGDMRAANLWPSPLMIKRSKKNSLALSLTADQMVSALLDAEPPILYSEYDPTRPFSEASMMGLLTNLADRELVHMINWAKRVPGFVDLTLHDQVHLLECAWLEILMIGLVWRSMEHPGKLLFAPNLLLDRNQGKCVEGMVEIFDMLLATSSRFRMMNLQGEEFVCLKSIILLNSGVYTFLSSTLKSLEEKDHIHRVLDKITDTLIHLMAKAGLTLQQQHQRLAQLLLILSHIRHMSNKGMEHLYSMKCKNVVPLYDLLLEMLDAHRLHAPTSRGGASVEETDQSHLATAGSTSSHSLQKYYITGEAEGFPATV
# Estrogen receptor beta (Homo sapiens), sequence (Q92731 whole entry, looked up): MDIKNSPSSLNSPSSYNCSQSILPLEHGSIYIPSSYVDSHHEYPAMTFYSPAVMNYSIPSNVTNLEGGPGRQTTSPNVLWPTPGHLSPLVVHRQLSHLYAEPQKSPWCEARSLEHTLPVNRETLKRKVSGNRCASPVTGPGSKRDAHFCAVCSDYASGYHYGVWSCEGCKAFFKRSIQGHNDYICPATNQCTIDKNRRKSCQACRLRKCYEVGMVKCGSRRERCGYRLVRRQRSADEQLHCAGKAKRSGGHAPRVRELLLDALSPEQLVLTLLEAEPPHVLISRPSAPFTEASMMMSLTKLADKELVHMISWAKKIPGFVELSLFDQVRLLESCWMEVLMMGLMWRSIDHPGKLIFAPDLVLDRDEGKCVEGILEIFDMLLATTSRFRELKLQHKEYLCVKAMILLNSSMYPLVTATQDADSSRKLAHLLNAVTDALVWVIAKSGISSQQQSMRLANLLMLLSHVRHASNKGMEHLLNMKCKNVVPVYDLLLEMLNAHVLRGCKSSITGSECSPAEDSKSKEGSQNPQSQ
# Thyrotropin receptor (Homo sapiens), sequence (P16473 whole entry, looked up): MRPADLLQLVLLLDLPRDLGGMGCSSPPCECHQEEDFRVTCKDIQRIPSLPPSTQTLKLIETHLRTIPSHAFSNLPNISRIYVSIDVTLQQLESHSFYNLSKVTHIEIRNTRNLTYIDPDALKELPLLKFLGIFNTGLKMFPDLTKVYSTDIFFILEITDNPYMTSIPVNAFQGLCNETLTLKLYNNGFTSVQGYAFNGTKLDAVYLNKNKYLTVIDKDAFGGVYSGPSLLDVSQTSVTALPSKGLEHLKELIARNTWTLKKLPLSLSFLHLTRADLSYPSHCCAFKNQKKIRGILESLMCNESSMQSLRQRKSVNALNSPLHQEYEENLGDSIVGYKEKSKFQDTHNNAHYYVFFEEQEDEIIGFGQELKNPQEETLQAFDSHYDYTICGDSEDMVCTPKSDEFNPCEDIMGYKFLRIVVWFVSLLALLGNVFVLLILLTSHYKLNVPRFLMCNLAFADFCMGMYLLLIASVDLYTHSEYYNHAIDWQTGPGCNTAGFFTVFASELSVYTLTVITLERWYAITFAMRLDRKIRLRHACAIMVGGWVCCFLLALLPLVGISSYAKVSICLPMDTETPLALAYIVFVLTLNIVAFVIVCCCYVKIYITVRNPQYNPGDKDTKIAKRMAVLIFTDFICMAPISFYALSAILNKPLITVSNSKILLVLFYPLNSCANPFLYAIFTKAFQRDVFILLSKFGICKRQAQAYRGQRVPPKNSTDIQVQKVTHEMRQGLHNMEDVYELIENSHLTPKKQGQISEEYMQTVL
# Androgen receptor (Homo sapiens), sequence (P10275 whole entry, looked up): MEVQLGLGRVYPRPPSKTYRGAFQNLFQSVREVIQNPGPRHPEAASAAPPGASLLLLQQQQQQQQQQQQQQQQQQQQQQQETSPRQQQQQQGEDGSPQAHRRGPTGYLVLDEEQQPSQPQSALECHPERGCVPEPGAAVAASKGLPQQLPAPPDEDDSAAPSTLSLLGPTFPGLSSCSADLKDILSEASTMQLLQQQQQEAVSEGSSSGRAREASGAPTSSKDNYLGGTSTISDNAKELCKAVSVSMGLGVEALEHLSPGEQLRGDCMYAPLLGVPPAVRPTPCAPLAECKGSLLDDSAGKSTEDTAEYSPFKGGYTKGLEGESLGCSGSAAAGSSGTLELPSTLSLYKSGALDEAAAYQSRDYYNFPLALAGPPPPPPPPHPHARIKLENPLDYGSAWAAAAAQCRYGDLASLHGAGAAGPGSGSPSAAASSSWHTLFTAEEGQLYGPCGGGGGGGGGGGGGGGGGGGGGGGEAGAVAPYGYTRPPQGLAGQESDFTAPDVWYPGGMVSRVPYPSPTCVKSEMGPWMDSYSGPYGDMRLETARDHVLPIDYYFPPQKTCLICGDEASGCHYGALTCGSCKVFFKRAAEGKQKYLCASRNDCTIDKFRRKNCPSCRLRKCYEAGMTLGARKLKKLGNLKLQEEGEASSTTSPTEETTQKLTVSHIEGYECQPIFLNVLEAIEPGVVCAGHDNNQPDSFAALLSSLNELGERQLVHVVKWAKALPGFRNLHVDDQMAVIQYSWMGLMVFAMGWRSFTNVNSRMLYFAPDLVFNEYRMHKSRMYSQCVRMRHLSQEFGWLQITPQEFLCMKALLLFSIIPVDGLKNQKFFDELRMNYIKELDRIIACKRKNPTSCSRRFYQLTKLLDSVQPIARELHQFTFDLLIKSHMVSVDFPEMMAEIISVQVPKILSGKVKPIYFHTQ
SMILES,Potency [1],Potency [2],Potency [3],Potency [4],Potency [5],Potency [6],Potency [7],Potency [8],outcome [9],Potency [10],Potency [11],Potency [12],Potency [13],Potency [14],Potency [15],Potency [16],Potency [17],Potency [18],Potency [19],Potency [20]
Clc1ccc2nsnc2c1NC1=NCCN1,inactive,inactive,inactive,inactive,inactive,inactive,inactive,inactive,inactive,inactive,inactive,inactive,inactive,inactive,inactive,inactive,inactive,inactive,,
CCN(Cc1cccnc1)C(=O)c1cccc(Cl)c1[C@]1(C)C(=O)N(Cc2ccc(OC)cc2OC)c2ccc(Cl)cc21,28.6 µM (active),inactive,8.07 µM (active),,,inactive,inactive,inactive,inactive,inactive,,inactive,16.1 µM (active),inactive,inactive,inactive,inactive,,inactive,inactive
CC(C)(C)C(=O)OCOC(=O)[C@@H]1N2C(=O)[C@@H](NC(=O)[C@H](N)c3ccccc3)[C@H]2SC1(C)C,inactive,inactive,,inactive,inactive,,inactive,inactive,inactive,inactive,inactive,inactive,inactive,inactive,,,inactive,inactive,inactive,inactive
C[C@@H](NCCCc1cccc(C(F)(F)F)c1)c1cccc2ccccc12,18.8 µM (active),inactive,,29.8 µM (active),21.1 µM (active),inactive,18.8 µM (active),inactive,inactive,,inactive,inactive,,26.6 µM (active),23.7 µM (active),,,,,inactive
Cc1cc(N)c(S(=O)(=O)O)cc1Cl,inactive,inactive,inactive,inactive,inactive,,inactive,,inactive,inactive,inactive,,,inactive,inactive,inactive,inactive,inactive,inactive,inactive
O=[N+]([O-])c1ccccc1Nc1ccccc1,inactive,inactive,,inactive,inactive,,inactive,inactive,inactive,,,,,inactive,inactive,inactive,inactive,inactive,inactive,inactive
O=c1[nH]sc2ccccc12,0.969 µM (active),inactive,,,19.3 µM (active),,27.3 µM (active),inactive,inactive,68.6 µM (active),,,,27.3 µM (active),30.6 µM (active),inactive,inactive,inactive,,
CCOc1nc2cccc(C(=O)OC(C)OC(=O)OC3CCCCC3)c2n1Cc1ccc(-c2ccccc2-c2nn[nH]n2)cc1 (stereo not given),21.7 µM (active),inactive,,,,,19.3 µM (active),inactive,inactive,inactive,inactive,,,21.7 µM (active),19.3 µM (active),,,,,
CN(C)c1ccc(SC#N)cc1,48.6 µM (active),inactive,,,54.5 µM (active),,,inactive,inactive,inactive,inactive,,,inactive,,inactive,inactive,inactive,,inactive
CN(C)[C@@H]1C(=O)C(C(N)=O)=C(O)[C@@]2(O)C(=O)C3=C(O)c4c(O)ccc(Cl)c4[C@@H](O)[C@H]3C[C@@H]12,inactive,inactive,,inactive,,,inactive,,inactive,inactive,inactive,inactive,inactive,inactive,inactive,inactive,inactive,,,inactive
CC(C)OC(=O)c1cc2c(OCC(O)CNC(C)(C)C)cccc2[nH]1 (stereo not given),2.66 µM (active),inactive,,inactive,,inactive,,,inactive,inactive,inactive,,,,,inactive,inactive,inactive,inactive,inactive
S=c1[nH]c2ccccc2s1,21.7 µM (active),inactive,,inactive,,,,,,,inactive,,,,,inactive,inactive,inactive,inactive,inactive
N#CC1(c2ccc(F)cc2)CCC(=O)CC1,inactive,inactive,,inactive,,inactive,inactive,inactive,inactive,inactive,inactive,inactive,,,inactive,,inactive,inactive,,inactive
CC(C)CCCCCCCCCCCCCCC(=O)O,inactive,inactive,,inactive,54.5 µM (active),,inactive,,,,,,inactive,inactive,,inactive,inactive,inactive,inactive,inactive
COc1c(C)c2c(c(O)c1C/C=C(\C)CCC(=O)O)C(=O)OC2,inactive,inactive,,inactive,0.133 µM (active),,,inactive,,,inactive,inactive,,0.119 µM (active),,inactive,inactive,,inactive,inactive
O=C1c2ccccc2Cc2ccccc21,inactive,inactive,,inactive,inactive,,inactive,inactive,inactive,inactive,,inactive,,inactive,inactive,inactive,inactive,,inactive,inactive
CCCCN(CCCC)C(=O)N(CCCC)CCCC,inactive,inactive,,inactive,,,inactive,,inactive,,inactive,,inactive,inactive,inactive,inactive,inactive,inactive,,
O=C(NO)C1(NS(=O)(=O)c2ccc(Oc3ccc(F)cc3)cc2)CCOCC1,inactive,inactive,,,inactive,,inactive,inactive,inactive,inactive,inactive,inactive,inactive,,,inactive,inactive,inactive,,inactive
